Bioassay records (PubChem)
Hits are enriched below; roughly 7.3% of the tested compounds scored in any of these assays.
FLuc modulator: counter-screen for miR-21 project: firefly luciferase inhibitors or activators. hit rate 6.9% among 360,000. purified FLuc, Km substrates, luminescence inhibition. P08659. Potency, µM (top dose mostly 57.5 µM), most hits filed as inhibitors; note: nearly all actives have a fitted effect of over 55% in size
Target sequence (P08659 whole entry, looked up): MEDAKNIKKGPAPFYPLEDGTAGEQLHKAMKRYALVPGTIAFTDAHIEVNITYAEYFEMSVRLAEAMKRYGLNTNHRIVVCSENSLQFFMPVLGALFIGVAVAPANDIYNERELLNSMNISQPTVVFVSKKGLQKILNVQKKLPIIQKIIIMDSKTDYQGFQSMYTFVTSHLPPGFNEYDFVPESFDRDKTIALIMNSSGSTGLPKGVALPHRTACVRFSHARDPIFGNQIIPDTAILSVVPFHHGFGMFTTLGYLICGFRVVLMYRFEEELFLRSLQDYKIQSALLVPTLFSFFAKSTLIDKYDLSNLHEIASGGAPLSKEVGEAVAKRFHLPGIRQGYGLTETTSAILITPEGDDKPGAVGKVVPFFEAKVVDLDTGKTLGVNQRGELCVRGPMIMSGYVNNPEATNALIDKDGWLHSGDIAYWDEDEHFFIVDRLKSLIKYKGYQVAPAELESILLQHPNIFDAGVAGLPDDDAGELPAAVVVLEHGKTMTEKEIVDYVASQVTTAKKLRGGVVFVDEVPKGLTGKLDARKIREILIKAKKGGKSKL
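Biochemical qHTS of compounds, final roughly 60 µM downward over six points, against 10 nM purified firefly luciferase using Km concentrations of substrates (10 uM D-luciferin, 10 uM ATP) in Tris acetate pH 7.5 buffer; luminescence output.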
ELG1 genotox: induces genotoxicity in HEK293T cells with luciferase-tagged ELG1; HEK293T ELG1-luciferase reporter, luminescence, 16 h; Potency, µM (series often up to 46 µM), usual class: activators; hit rate 1.3% among 330,000; AID 504466; note: nearly all actives have a fitted effect of over 60% in size
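Luminescence read-out: rising ELG1-luciferase signal, reflecting elevated ELG1 protein under genetic stress, flags genotoxic compounds. Cells were treated for 16 hr at 37 °C before ONE-Glo detection.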
SMN2 splice up: enhancers of SMN2 splice variant expression | HEK293 SMN2-luciferase splicing reporter, luminescence, 30-36 h | Potency, µM (doses to about 46.1 µM), hits mostly activators | hit rate 2.8% among 210,000; note: nearly all actives have a fitted effect of over 55% in size
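qHTS luciferase splicing reporter: luminescence rises when SMN2 exon 7 is included in transfected HEK293 cells. Compound exposure lasted 30-36 h at 37C, with 4.5 mM final sodium butyrate as control, followed by a ONE-Glo read.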
NPC1 prom act: activates the NPC1 promoter; Huh7 NPC1 promoter luciferase reporter, 24 h; Potency, µM (titrated, usually from 9.22 µM), hits mostly activators; hit rate 2.4% among 320,000; AID 485313; note: nearly all actives have a fitted effect of over 60% in size
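Stably transfected Huh7 (NPC1 promoter→luciferase), 1500 cells/well in Opti-MEM + 10% FBS, 2 h settle, then compound 24 h at 37 °C. Luminescence after 10 min with Amplite reagent.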
Rab9 promoter act: activators of Rab9 promoter; Potency, µM (doses to about 9.22 µM), usual class: activators; hit rate 2.8% among 320,000; Huh7 Rab9 promoter-luciferase reporter, luminescence, 24 h; note: nearly all actives have a fitted effect of over 60% in size
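Huh7 cells stably carrying Rab9 promoter–luciferase reporter, plated 1500 cells/well, compound added after 2 h and incubated 24 h at 37 °C; luciferase luminescence then read after 10 min with detection reagent.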
Luc counter: counter-screen: inhibitors of Kinase-Glo firefly luciferase | hit rate 0.28% among 200,000 | Q27757 | Potency, µM (series often up to 38.3 µM), actives largely listed as inhibitors | Kinase-Glo luciferase, ATP luminescence, 8 min; note: nearly all actives have a fitted effect of over 60% in size
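Substrate mix (final 50 mM imidazole pH 7.2, 50 mM KCl, 7 mM MgCl2, 10 uM ATP, 0.01% Tween 20, 0.05% BSA) plus pin-tool compound, then Kinase-Glo detection mix; 8 min ambient, luminescence read.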
A number is an active result; [ ] = remark or other dose. Calls come from the whole dose curve; as a rule, active = well fitted curve in the direction sought with a large enough effect; inconclusive = small, poorly fitted or top-dose-only effect, or another doubt; inactive = no such curve, though single readings can be large; an effect the other way counts as inactive or inconclusive.

Results for Cc1nc2ccc(NC(=O)c3cccs3)cc2s1 ?
FLuc modulator: 17µM; ELG1 genotox: inconclusive; NPC1 prom act: 3.5µM; Rab9 promoter act: 2.5µM

What do the screens show for `O=C(CC(SCCO)c1ccc2c(c1)OCO2)c1ccco1` (centres undefined)?
FLuc modulator: 4.78µM; ELG1 genotox: inconclusive; SMN2 splice up: inactive; NPC1 prom act: inconclusive; Rab9 promoter act: inconclusive; Luc counter: inactive

What do the screens show for `COc1ccc(NS(=O)(=O)c2cc(NC(=O)c3ccncc3)ccc2N2CCOCC2)cc1`?
FLuc modulator: inactive; ELG1 genotox: inactive; SMN2 splice up: 7.94µM; NPC1 prom act: inactive; Rab9 promoter act: inactive; Luc counter: inactive

Results for CNc1ccc(/C=C(\C#N)C(=O)Nc2ccccn2)cc1[N+](=O)[O-] ?
FLuc modulator: inactive; ELG1 genotox: inactive; NPC1 prom act: inactive; Rab9 promoter act: inactive

How did N#CCCN(C(=O)c1ccco1)c1ccccc1 do in these assays?
FLuc modulator: inactive; ELG1 genotox: inactive; NPC1 prom act: inactive; Rab9 promoter act: inactive

Results for Cc1c(NC(=O)c2ccccc2N)cccc1C(=O)O ?
FLuc modulator: 9.5µM; ELG1 genotox: inconclusive; NPC1 prom act: 1.3µM; Rab9 promoter act: 1.8µM

How did COc1ccc(C(CNC(=O)c2ccc(S(=O)(=O)N3CCCC3)cc2)N2CCOCC2)cc1 (centres undefined) do in these assays?
FLuc modulator: inactive; ELG1 genotox: inactive; NPC1 prom act: inactive; Rab9 promoter act: inactive

Results for Cc1c(C)c2ccc(OCC(=O)Nc3cccnc3)c(C)c2oc1=O ?
FLuc modulator: 10.7µM; ELG1 genotox: inconclusive; NPC1 prom act: inconclusive; Rab9 promoter act: inactive

How did Cc1cc(C(=O)Nc2ccccc2C(=O)O)oc1C do in these assays?
FLuc modulator: 19µM; ELG1 genotox: inactive; NPC1 prom act: inactive; Rab9 promoter act: inactive

Results for CC1CCN(C(=O)CSc2nc3ccccc3s2)CC1 ?
FLuc modulator: 12µM; ELG1 genotox: 12µM; SMN2 splice up: inconclusive; NPC1 prom act: 2.8µM; Rab9 promoter act: 2.8µM; Luc counter: inactive

How did Nc1ncnc2c1ncn2[C@@H]1O[C@H](COP(=O)(O)O)[C@@H](O)[C@@H]1O do in these assays?
SMN2 splice up: inactive; Luc counter: 4µM

Results for CCc1ccccc1NC(=O)C(CC)Oc1ccccc1-c1nnc(-c2ccccc2)o1 (centres undefined) ?
FLuc modulator: inactive

What do the screens show for `CCCCOc1ccc(N=Cc2ccc[nH]2)cc1`?
FLuc modulator: 3.8µM; ELG1 genotox: inactive; NPC1 prom act: inactive; Rab9 promoter act: inactive

How did CCCc1cc(C(=O)Nc2ccccc2SC)no1 do in these assays?
FLuc modulator: inconclusive; ELG1 genotox: inconclusive; SMN2 splice up: inconclusive; NPC1 prom act: inactive; Rab9 promoter act: inconclusive; Luc counter: inactive

Results for CC(=O)N(/N=C1\Sc2ccccc2C1=O)c1ccccc1C ?
FLuc modulator: 11µM; ELG1 genotox: inconclusive; SMN2 splice up: inconclusive; NPC1 prom act: inconclusive; Rab9 promoter act: 3.2µM; Luc counter: inactive

Results for C=CCn1cccc(C(=O)Nc2ccc(SC)cc2)c1=O ?
FLuc modulator: 12µM; ELG1 genotox: inactive; NPC1 prom act: inconclusive; Rab9 promoter act: 4µM

What do the screens show for `O=[N+]([O-])c1ccccc1S(=O)(=O)NCCC1=CCCCC1`?
FLuc modulator: inactive; ELG1 genotox: inactive; SMN2 splice up: inactive; NPC1 prom act: inactive; Rab9 promoter act: inactive; Luc counter: inactive

How did Cc1ccc(-c2nc3cc(NC(=O)C(C)C)ccc3o2)cc1C do in these assays?
FLuc modulator: 0.269µM; ELG1 genotox: inconclusive; SMN2 splice up: inconclusive; NPC1 prom act: 0.355µM; Rab9 promoter act: 0.126µM; Luc counter: inconclusive

How did CCOc1c2ccc(C(=O)N[C@H](C)C3CCCCC3)cc2nn1CCOC do in these assays?
FLuc modulator: inactive; ELG1 genotox: inactive; SMN2 splice up: inactive; NPC1 prom act: inactive; Rab9 promoter act: inactive; Luc counter: inactive

What do the screens show for `CCCCn1c(N)nc2ccccc21`?
FLuc modulator: inactive; ELG1 genotox: inactive; SMN2 splice up: inactive; NPC1 prom act: inactive; Rab9 promoter act: inactive; Luc counter: inactive

How did CC(C)Cc1nnc(NC(=O)Nc2ccccc2)s1 do in these assays?
FLuc modulator: 17µM; ELG1 genotox: inconclusive; SMN2 splice up: 11µM; NPC1 prom act: inconclusive; Rab9 promoter act: 3.2µM; Luc counter: inactive

What do the screens show for `Cc1cc2cc3c(cc2nc1SCc1ccc(C(=O)O)cc1)OCCO3`?
FLuc modulator: 19µM; ELG1 genotox: inactive; SMN2 splice up: inactive; NPC1 prom act: inactive; Rab9 promoter act: inactive; Luc counter: inactive

How did O=C(C[C@H]1C[C@H](C(=O)N2CCOCC2)[C@@]2(CCC3CCCC3)c3[nH]c4ccc(Cl)cc4c3CCN2C1=O)NCCCn1ccnc1 do in these assays?
ELG1 genotox: inactive

How did CCNC(=O)COC(=O)c1ccc(-c2nc3ccccc3s2)s1 do in these assays?
FLuc modulator: 1.3µM; ELG1 genotox: inconclusive; SMN2 splice up: 13µM; NPC1 prom act: inactive; Rab9 promoter act: inconclusive; Luc counter: inconclusive

What do the screens show for `O=C(O)c1ccccc1C(=O)Nc1nccs1`?
FLuc modulator: inactive; ELG1 genotox: inactive; SMN2 splice up: inactive; NPC1 prom act: inactive; Rab9 promoter act: inactive; Luc counter: inactive

How did CCOC(=O)c1cn2nc(Oc3ccc(C)cc3)ccc2n1 do in these assays?
FLuc modulator: inconclusive; ELG1 genotox: inconclusive; NPC1 prom act: inactive; Rab9 promoter act: inconclusive

Results for CN(C(=O)COC(=O)c1ccc(Cl)c(S(=O)(=O)N2CCCCC2)c1)C1(C#N)CCCCC1 ?
FLuc modulator: inactive; ELG1 genotox: inactive; NPC1 prom act: inactive; Rab9 promoter act: inactive

How did Cn1nc(C(=O)OCC(=O)c2ccc(Br)cc2)c2ccccc2c1=O do in these assays?
FLuc modulator: inactive; ELG1 genotox: inactive; NPC1 prom act: inactive; Rab9 promoter act: inactive

Results for O=[N+]([O-])c1ccccc1N/N=C/c1cccc(O)c1O ?
FLuc modulator: 1.5µM; ELG1 genotox: 10µM; NPC1 prom act: 3.5µM; Rab9 promoter act: inactive

What do the screens show for `NC(=O)COC(=O)c1c2c(nc3ccccc13)CCCC2`?
FLuc modulator: inactive; ELG1 genotox: inactive; SMN2 splice up: inactive; NPC1 prom act: inactive; Rab9 promoter act: inactive; Luc counter: inactive

Results for CCOC(=O)C1CCN(C(=O)c2cc3ccc(OC)cc3[nH]2)CC1 ?
FLuc modulator: inactive; ELG1 genotox: inactive; NPC1 prom act: inconclusive; Rab9 promoter act: inconclusive

Results for COc1ccc(/C=N/NC(=S)Nc2cccc(C(=O)O)c2)cc1 ?
FLuc modulator: 1.7µM; ELG1 genotox: inactive; SMN2 splice up: 13µM; NPC1 prom act: 2µM; Rab9 promoter act: 1.8µM; Luc counter: inactive

Results for Cc1cc(NC(=O)CSc2nnc(-c3ccc4c(c3)OCCO4)o2)no1 ?
FLuc modulator: inconclusive; ELG1 genotox: inconclusive; SMN2 splice up: 7.1µM; NPC1 prom act: inconclusive; Rab9 promoter act: inconclusive; Luc counter: inactive

Results for COC(=O)CNC(=O)C1(C)C=CC2(CCCCC2)N1C(=O)OC (centres undefined) ?
SMN2 splice up: inactive; Luc counter: inactive
